HCV inh – qHTS Assay for Inhibitors of Hepatitis C Virus (HCV) | Potency, µM (doses to about 41.8 µM), actives largely listed as inhibitors | Huh7.5.1 HCVcc-Cre infection, luciferase reporter, 44 h | hit rate 3.4% among 340,000
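Infectious HCVcc-Cre (~0.5 moi) was added to cells just after compound, with cells seeded 4 h earlier at 1,000 per well. Luciferase activity after 44 h culture reported infection; substrate was incubated 15 min at room temperature before reading.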
Sm TGR block – qHTS Assay for the Inhibitors of Schistosoma Mansoni Peroxiredoxins; Schistosoma mansoni thioredoxin glutathione reductase (TGR), Q962Y6; purified TGR, DTNB reduction, TNB absorbance 405 nm; Potency, µM (titrated, usually from 114 µM), hits mostly inhibitors; hit rate 3% among 360,000; AID 485364, 2010; note: nearly all actives have a fitted effect of over 60% in size
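Kinetic colorimetric format: TGR-catalysed, NADPH-driven DTNB reduction monitored via TNB absorbance. Enzyme dispensed at 20 nM; compound exposure 15 min at room temperature before reaction start.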
RE007 growth inh – qHTS Assay for Inhibitors of the HIV-1 protein Vpr; S. pombe RE007 Vpr strain, BacTiter-Glo ATP luminescence, 24 h; Potency, µM (titrated, usually from 92.2 µM), actives largely listed as inhibitors; hit rate 0.21% among 360,000; AID 651644, 2012; active = well fitted falling curve with a large enough effect; inconclusive = small, poorly fitted or top-dose-only effect; inactive = no such curve, though single readings can be large or run the other way; note: nearly all actives have a fitted effect of over 50% in size
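Fission yeast strain RE007, carrying one chromosomally integrated HIV-1 vpr copy, was seeded at OD 0.01 in PMG+AL medium with 23 nL pinned compound. After 24 h at 30 °C and 99% humidity, viability was read by BacTiter-Glo luminescence.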
Lassa entry inh – qHTS for Inhibitors of binding or entry into cells for Lassa Virus | Lassa virus pseudotype entry inhibition, cell reporter | Potency, µM (top dose mostly 37.9 µM), usual class: inhibitors | hit rate 1.2% among 300,000 | AID 540256, 2011; calls by dose curve; tested in HEK293 cells; note: nearly all actives have a fitted effect of over 50% in size
MARV entry inh – qHTS for inhibitors of binding or entry into cells for Marburg Virus. Marburg virus pseudotyped entry inhibition, cell reporter. Potency, µM (top dose mostly 37.8 µM), hits mostly inhibitors. hit rate 1.8% among 300,000. AID 540276, 2011; calls by dose curve; tested in HEK293 cells
FMDV antiviral – High Throughput Screening for Foot and Mouth Disease Virus Antivirals. FMDV antiviral cell-based qHTS. Potency, µM (top dose mostly 57.9 µM), hits mostly inhibitors. hit rate 1.2% among 410,000. AID 1159524, 2015; calls by dose curve; tested in HEK293T cells; note: read-out not given here; nearly all actives have a fitted effect of over 45% in size
Each line names hits and unclear results; the compound was inactive in the other large screens. The list is not random: actives were taken first. Their share in the collection is about 7.2%. Unless noted, calls come from the whole dose curve; as a rule, active = well fitted curve in the direction sought with a large enough effect; inconclusive = small, poorly fitted or top-dose-only effect, or another doubt; inactive = no such curve, though single readings can be large; an effect the other way counts as inactive or inconclusive.

O=C(CCS(=O)(=O)c1ccccc1)N(Cc1cccnc1)c1nc2c(Cl)cccc2s1	Sm TGR block 1.6µM (no result: HCV inh, RE007 growth inh, MARV entry inh)
COC(=O)c1c(-c2ccc(C)cc2)csc1NC(=S)NC(=O)c1ccc(F)cc1	none
COc1ccc2c(c1)NC(C)(C)C=C2C	HCV inh inconclusive, Sm TGR block 39.8µM
Cc1ccc(Cl)cc1NC(=O)CSc1ccc(C(=O)O)cn1	none (no result: HCV inh, RE007 growth inh)
COc1ccc(N2CCN(C(=O)C3CCC(Cn4c(=S)[nH]c5ccccc5c4=O)CC3)CC2)cc1 (configuration not stated)	HCV inh 1µM, MARV entry inh 10µM
COc1ccc(OCCn2c(C(C)Oc3ccccc3)nc3ccccc32)cc1 (configuration not stated)	MARV entry inh inconclusive (no result: HCV inh, RE007 growth inh)
Cc1ccc(C)c(NC(=O)c2nc(S(=O)(=O)Cc3ccc(F)cc3)ncc2Cl)c1	Sm TGR block 2.5µM, Lassa entry inh inconclusive, FMDV antiviral 28µM (no result: HCV inh, RE007 growth inh)
COc1cccc(C(=O)NCCS(=O)(=O)N2CCCC(C)C2)c1 (configuration not stated)	none (no result: HCV inh, Sm TGR block, Lassa entry inh, MARV entry inh)
CN1C(=CC=C2C=C(I)C(=O)C(I)=C2)C(C)(C)c2ccccc21	FMDV antiviral 22µM
O=C1NC(=O)C(=C/C=C/c2coc3ccc(Br)cc3c2=O)C(=O)N1	Sm TGR block 0.794µM (no result: HCV inh, RE007 growth inh, Lassa entry inh, MARV entry inh, FMDV antiviral)
O=C(NC1CCCC1)C(c1ccc(Cl)cc1)N(Cc1ccc(F)cc1)C(=O)CCl (configuration not stated)	HCV inh inconclusive, Sm TGR block 7.1µM, RE007 growth inh inconclusive, Lassa entry inh inconclusive, MARV entry inh inconclusive, FMDV antiviral inconclusive
CC(C)(C)c1ccc(-n2ncc3c2CCCC3NC(=O)CCN2CCCO2)cc1 (configuration not stated)	HCV inh 13µM (no result: Lassa entry inh, MARV entry inh)
COc1cc(OC)cc(C(=O)Nc2ccc3nc(N4CCC(C)CC4)cc(C)c3c2)c1	MARV entry inh inconclusive (no result: HCV inh, RE007 growth inh)
CC(CN1c2ccccc2Sc2ccccc21)N(C)C (configuration not stated)	Lassa entry inh inconclusive, MARV entry inh 1.1µM
Cc1cc(C)cc(NC(=S)/C(=C(\[O-])c2ccc(Cl)cc2Cl)[n+]2ccccc2)c1	none (no result: Lassa entry inh, MARV entry inh)
COCc1c(C(=O)N2CCN(C3CCCC3)CC2)cnn1-c1nccc(-c2cccs2)n1	none (no result: HCV inh, Sm TGR block, RE007 growth inh, Lassa entry inh, MARV entry inh)
CC(C)CNC(=S)NC(=O)c1ccc(F)cc1	Sm TGR block 31.6µM, MARV entry inh inconclusive
O=C(CCc1c[nH]c2ccccc12)N1CCC(n2c(C3CCCO3)nc3cc(C(F)(F)F)ccc32)CC1 (configuration not stated)	none (no result: HCV inh, Sm TGR block, RE007 growth inh, Lassa entry inh, MARV entry inh)
CCc1cccc2c(C(=O)CN3C(=O)NC4(CCCCCC4)C3=O)c[nH]c12	HCV inh 2.51µM, Lassa entry inh inconclusive, MARV entry inh inconclusive
Cc1c(C)c2cc3c(c(C)c2oc1=O)OCN(CCc1ccc(F)cc1)C3	none (no result: HCV inh, RE007 growth inh)
O=C(NC(Cc1ccccc1)c1nc2ccccc2[nH]1)c1ccc(Cl)c([N+](=O)[O-])c1 (configuration not stated)	HCV inh inconclusive, MARV entry inh inconclusive, FMDV antiviral inconclusive
Clc1ccccc1C(c1nnnn1Cc1ccco1)N1CCN(Cc2ccco2)CC1 (configuration not stated)	Sm TGR block 32µM, MARV entry inh inconclusive
CC(=O)NNc1nc(-c2ccccc2)c2cc(Cl)ccc2n1	none (no result: HCV inh, Sm TGR block, Lassa entry inh, MARV entry inh)
O=C(/C=C/c1ccc(F)cc1)NC(=S)NNC(=O)c1cnccn1	HCV inh inconclusive, Lassa entry inh inconclusive, MARV entry inh inconclusive
CN(C)C(CNC(=O)c1cccc(S(=O)(=O)N2CC3(C)CC2CC(C)(C)C3)c1)c1ccco1 (configuration not stated)	Sm TGR block 25.1µM, MARV entry inh inconclusive
Cc1cc2n(n1)C(c1ccc(O)cc1)Nc1ccccc1-2 (configuration not stated)	HCV inh inconclusive
O=C(O)CN1C(=O)/C(=C/c2ccc(SCc3ccccc3)o2)SC1=S	Sm TGR block 10µM (no result: Lassa entry inh, MARV entry inh)
C=CCOC1=CS(=O)(=O)N(Cc2ccc(Br)cc2)c2ccc(Br)cc21	HCV inh 20µM (no result: Sm TGR block, Lassa entry inh, MARV entry inh)
C/C(=C1/SC(N2CCCC2)=NC1=O)c1ccc(Br)cc1	HCV inh inconclusive, Lassa entry inh 4.5µM, MARV entry inh 4.5µM
COc1ccc2cc(Br)ccc2c1CC(=O)N(C)C	none (no result: Sm TGR block, Lassa entry inh)
CCN(CC)S(=O)(=O)c1ccc2c(c1)N(CC(=O)Nc1ccccc1F)C(=O)C1CCCN21 (configuration not stated)	none (no result: HCV inh, RE007 growth inh)
CCOC(=O)CNC(=O)CN1C(=O)CC(c2ccco2)Sc2ccccc21 (configuration not stated)	none

Screens (PubChem)
